Experimental findings from PubChem BioAssay (EPA / NIEHS) are described below.

Assay [1] is described as follows: BSK_KF3CT_SRB: Viability Assessment in the BioMAP Diversity Plus: KF3CT Assay (AID 2283069).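 Also: total protein by sulforhodamine B staining as a cytotoxicity measure; read 24 h after compound addition.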 As to conditions: primary human keratinocytes with fibroblasts. A digest of the protocol: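 SRB read-out at 560 nm (0.1% stain, TCA-fixed cells) gauges overt cytotoxicity in a human skin keratinocyte–fibroblast co-culture 24 h post-dosing. Signal change was fitted bidirectionally relative to DMSO control.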

Read-out in assay [2]: Interleukin-1 alpha (IL1a), IL1A (gene 3552)
Kind of assay: BSK_KF3CT_IL1a: BioMAP Diversity Plus: KF3CT Assay for Interleukin-1 alpha (IL1a) Biomarker Activity (AID 2283070). As to conditions: primary human keratinocytes with fibroblasts; actives raise or lower the signal. A digest of the protocol:
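Primary skin co-culture (keratinocytes, foreskin fibroblasts), 24 h exposure; ELISA for IL-1a; bidirectional curve fit vs DMSO.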

Read-out in assay [3]: C-C motif chemokine 2 (Homo sapiens) (UniProt P13500)
Kind of assay: BSK_KF3CT_MCP1: BioMAP Diversity Plus: KF3CT Assay for Monocyte Chemoattractant Protein 1 (MCP1/CCL2) Biomarker Activity (AID 2283073). As to conditions: primary human keratinocytes with fibroblasts; actives raise or lower the signal. The essentials:
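KF3CT skin co-culture (keratinocytes/foreskin fibroblasts), 24 h post-dose; MCP-1 by ELISA; gain/loss of signal fit bidirectionally vs DMSO baseline.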

Read-out in assay [4]: urokinase plasminogen activator (uPA), PLAU (gene 5328)
Kind of assay: BSK_KF3CT_uPA: BioMAP Diversity Plus: KF3CT Assay for urokinase plasminogen activator (uPA) Biomarker Activity (AID 2283075). As to conditions: primary human keratinocytes with fibroblasts; actives raise or lower the signal. The essentials:
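Skin co-culture (keratinocytes + foreskin fibroblasts), human primary; 24 h post-dose; uPA by ELISA; gain/loss fit vs DMSO baseline.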

Read-out in another assay: CD40, CD40 (gene 958)
Kind of assay: BSK_LPS_CD40: BioMAP Diversity Plus: LPS Assay for CD40 Biomarker Activity (AID 2283076). The settings on record: primary human HUVEC with PBMC; actives raise or lower the signal. The essentials:
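ELISA readout of CD40 in HUVEC/PBMC co-culture (BSK_LPS system), 24 h post-dosing; bidirectional curve fit, DMSO baseline; parallel SRB total-protein staining for cytotoxicity.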

Read-out in assay [5]: E-selectin (Homo sapiens) (UniProt P16581)
Kind of assay: BSK_LPS_Eselectin: BioMAP Diversity Plus: LPS Assay for Eselectin Biomarker Activity (AID 2283077). The settings on record: primary human HUVEC with PBMC; actives raise or lower the signal. A digest of the protocol: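 ELISA readout of E-selectin, 24 h post-dose, HUVEC + PBMC co-culture (LPS system). Gain or loss of signal vs DMSO baseline, bidirectional fit.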

Read-out in assay [6]: Interleukin-8 (IL8), CXCL8 (gene 3576)
Kind of assay: BSK_LPS_IL8: BioMAP Diversity Plus: LPS Assay for Interleukin-8 (IL8) Biomarker Activity (AID 2283078). As to conditions: primary human HUVEC with PBMC; actives raise or lower the signal. The essentials:
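HUVEC + PBMC co-culture, LPS-activated; test chemicals dosed, IL-8 read by ELISA at 24 h. Bidirectional curve fit vs DMSO baseline (gain or loss of signal).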

Read-out in assay [7]: Matrix Metallopeptidase 9 (MMP9), MMP9 (gene 4318)
The assay can be described thus: BSK_KF3CT_MMP9: BioMAP Diversity Plus: KF3CT Assay for Matrix Metallopeptidase 9 (MMP9) Biomarker Activity (AID 2283074).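 As to AC50: MMP9 protein level quantified by ELISA in the co-culture.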 The settings on record: primary human keratinocytes with fibroblasts; actives raise or lower the signal. The essentials: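 ELISA read-out of MMP-9 at 24 h post-dosing in a co-culture of human skin keratinocytes and foreskin fibroblasts. Gain or loss of signal was fitted in both directions against DMSO.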

Read-out in assay [8]: Transforming growth factor beta 1 (TGFb1), TGFB1 (gene 7040)
Kind of assay: BSK_KF3CT_TGFb1: BioMAP Diversity Plus: KF3CT Assay for Transforming growth factor beta 1 (TGFb1) Biomarker Activity (AID 2283072). The settings on record: primary human keratinocytes with fibroblasts; actives raise or lower the signal. A digest of the protocol:
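KF3CT co-culture (keratinocytes + fibroblasts), 24 h exposure → TGF-b1 ELISA → bidirectional fit, DMSO = baseline. Parallel SRB total-protein staining (0.1% SRB, 10% TCA fixation, 560 nm) for cytotoxicity.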

The source made the active and inactive calls. The calls were made as follows: active = hit-call score of the fitted dose curve at least 0.9, where 1 is the maximum; inactive = score below 0.9.

Chain of E-selectin (Homo sapiens) (P16581 whole entry, looked up): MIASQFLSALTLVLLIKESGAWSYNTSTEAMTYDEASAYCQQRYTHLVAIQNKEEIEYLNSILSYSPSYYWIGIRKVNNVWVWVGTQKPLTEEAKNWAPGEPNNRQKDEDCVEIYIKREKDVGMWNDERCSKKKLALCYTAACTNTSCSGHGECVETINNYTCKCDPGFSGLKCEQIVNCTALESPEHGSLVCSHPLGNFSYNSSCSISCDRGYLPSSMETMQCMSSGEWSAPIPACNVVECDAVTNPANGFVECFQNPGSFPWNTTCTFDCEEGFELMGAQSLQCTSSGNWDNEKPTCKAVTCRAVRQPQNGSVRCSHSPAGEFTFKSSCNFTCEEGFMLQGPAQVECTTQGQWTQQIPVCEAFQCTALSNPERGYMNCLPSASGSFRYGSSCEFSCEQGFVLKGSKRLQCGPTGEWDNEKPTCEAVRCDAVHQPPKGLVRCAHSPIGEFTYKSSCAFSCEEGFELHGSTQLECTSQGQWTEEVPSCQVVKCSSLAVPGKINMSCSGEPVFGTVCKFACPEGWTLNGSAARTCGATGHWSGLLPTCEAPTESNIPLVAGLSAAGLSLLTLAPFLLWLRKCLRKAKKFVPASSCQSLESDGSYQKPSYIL

Regarding `CC(C)(OO)c1ccccc1`, the outcome was “inactive” in assay [1]; “inactive” in assay [2]; “inactive” in assay [3]; “inactive” in assay [4]; “inactive” with CD40, CD40 (gene 958); “inactive” in assay [5]. Further, the outcome in assay [6] was inactive.
One may read the AC50 as the midpoint of the concentration-response curve, whichever way the signal moves. `CCSC(C)CC1CC(=O)C(C(CC)=NOC/C=C/Cl)=C(O)C1` (configuration not stated): the result in assay [1], in [2], in assay [3], in assay [4] and in [5] was inactive. The AC50 in assay [6] was 0.0903 µM (active).
Regarding `C=CC(=O)OCCCCCC(C)C`, the outcome in assay [1] is “inactive”; in [2], “inactive”; in assay [3], “inactive”; in assay [4] it was “inactive”; with CD40, CD40 (gene 958), “inactive”; in [5] it was “inactive”. In assay [6], the result was inactive.
Consider `CCOP(=S)(OCC)Oc1ccc(S(C)=O)cc1` (configuration not stated), for which the outcome in [1], in [2], in assay [3], in [7], in assay [4] and in assay [5] was inactive. Further, the outcome in assay [6] was inactive.
`COC(=O)Cc1ccccc1`: the result in [1], in assay [2], in assay [3], in assay [4], in [5] and in assay [6] was inactive.
Regarding `CCOP(=S)(OCC)SCCS(=O)(=O)CC`, the result in [1], in assay [2], in assay [8], in assay [3], in assay [4] and in assay [5] was inactive. For the same compound, the result in assay [6] was inactive.
On to `ClC1(Cl)C2(Cl)C3(Cl)C4(Cl)C(Cl)(Cl)C5(Cl)C3(Cl)C1(Cl)C5(Cl)C24Cl` (configuration not stated), for which the outcome in [1], in [2], in assay [3], in assay [4], in assay [5] and in [6] was inactive.
For `ClC1=C(Cl)[C@]2(Cl)[C@H]3[C@H]([C@H]4C=C[C@H]3C4)[C@@]1(Cl)C2(Cl)Cl`, the outcome in [1], in assay [2], in [3], in [4] and in [5] was inactive. In addition, the AC50 in assay [6] is 0.16 µM (active).
Consider `O=[N+]([O-])c1ccc2c3c(cccc13)CC2`, for which the outcome in assay [1], in [2], in assay [8], in [3], in assay [4] and in assay [5] was inactive. Further, the result in [6] was inactive.
Turning to `CCNc1nc(NC(C)(C)C)nc(SC)n1`, the outcome is “inactive” in assay [1]; “inactive” in assay [3]; “inactive” in assay [4]; “inactive” with CD40, CD40 (gene 958); “inactive” in [5]; “inactive” in [6]. The half-maximal activity concentration (AC50) in [2] was 20 µM (active).
On to `Cc1ccccc1N`, for which the result in [1], in assay [2], in [3], in assay [4], in assay [5] and in assay [6] was inactive.
As for `NC(=S)Nc1ccccc1`, the outcome in assay [1] was “inactive”; in assay [2], “inactive”; in assay [8], “inactive”; in assay [3] it was “inactive”; in [4], “inactive”; with CD40, CD40 (gene 958), “inactive”. The result in [5] and in [6] was inactive.
In the case of `Nc1cccc2ccccc12`, the outcome in assay [1], in assay [2], in assay [4], in [5] and in [6] was inactive.
Regarding `O=C(Nc1ccc2[nH]ccc2c1)c1cc2cc(F)ccc2n1Cc1cccc(F)c1`, the concentration at half-maximal activity (AC50) was 5.91 µM (active) in [1]; 6.68 µM (active) in [2]; 6.52 µM (active) in assay [3]; 4.6 µM (active) in assay [7]; 8.64 µM (active) in assay [4]; 8.35 µM (active) with CD40, CD40 (gene 958). For the same compound, the concentration at half-maximal activity (AC50) was 12.4 µM (active) in assay [5] and 10.4 µM (active) in assay [6].
Consider `C[C@@H]1C[C@@H]([C@H](O)CC2CC(=O)NC(=O)C2)C(=O)[C@@H](C)C1`, for which the AC50 in [1] was 11.6 µM (active); in [2] it was 31.2 µM (active); in [8], 2.79 µM (active); in assay [3], 0.991 µM (active); in assay [4], 13.2 µM (active); in [5] it was 1.77 µM (active). For the same compound, in assay [6], the AC50 is 6.73 µM (active).
Take `CC12CC1(C)C(=O)N(c1cc(Cl)cc(Cl)c1)C2=O` (configuration not stated): the result in assay [1], in assay [2], in [3], in [4], in assay [5] and in [6] was inactive.
Turning to `Oc1ccc(-c2ccccc2)cc1`, the outcome in [1], in assay [4], in assay [5] and in assay [6] was inactive. Besides, the AC50 in assay [2] is 11.5 µM (active); in [3], 0.016 µM (active).
